{"source": "PubChem BioAssay (EPA / NIEHS)", "note": "The source made the active and inactive calls. Rule for the calls: active = hit-call score of the fitted dose curve at least 0.9, where 1 is the maximum; inconclusive = response in the unintended direction; inactive = score below 0.9."}
{"molecular_target": "Peroxisome proliferator-activated receptor gamma (Homo sapiens) (UniProt P37231)", "sequence (P37231 whole entry, looked up)": "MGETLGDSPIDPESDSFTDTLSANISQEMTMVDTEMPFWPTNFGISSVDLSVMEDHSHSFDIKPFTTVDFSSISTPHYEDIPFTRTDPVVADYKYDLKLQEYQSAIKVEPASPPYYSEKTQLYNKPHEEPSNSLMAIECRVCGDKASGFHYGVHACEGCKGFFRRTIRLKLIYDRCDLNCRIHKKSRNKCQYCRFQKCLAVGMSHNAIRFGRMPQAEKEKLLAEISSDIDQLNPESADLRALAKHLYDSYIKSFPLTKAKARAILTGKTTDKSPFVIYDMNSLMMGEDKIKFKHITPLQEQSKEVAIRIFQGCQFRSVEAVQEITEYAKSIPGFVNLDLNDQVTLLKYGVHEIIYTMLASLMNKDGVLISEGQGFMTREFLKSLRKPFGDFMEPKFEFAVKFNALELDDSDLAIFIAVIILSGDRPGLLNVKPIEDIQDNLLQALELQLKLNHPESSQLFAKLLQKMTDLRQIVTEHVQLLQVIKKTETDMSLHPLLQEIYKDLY", "assay": "OT_PPARg_PPARgSRC1_1440: Odyssey Thera (OT) 24-hour Protein-Complementation Assay for Peroxisome Proliferator-activated Receptor Gamma/ SRC-1 Co-activator (AID 2283388);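 note: nuclear to cytoplasmic ratio of reconstituted Venus YFP fluorescence in fixed imaged cells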", "summary_of_the_method": "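Readout is the 488 nm N/C fluorescence ratio from fixed, Draq5-stained HEK293T cells after 24 h compound exposure. Cells carried transiently transfected PPARg and SRC-1 fused to Venus fragments, transfected 48 h before treatment.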"}
{"smiles": "Clc1ccc(C(Cl)(Cl)Cl)cc1", "outcome": "inactive"}
{"smiles": "Oc1ccc(C(c2ccc(O)cc2)(C(F)(F)F)C(F)(F)F)cc1", "outcome": "inactive"}
{"smiles": "Oc1c(Cl)c(Cl)c(Cl)c(Cl)c1Cl", "outcome": "inactive"}
{"smiles": "COc1ccc(O)c(C(C)(C)C)c1", "outcome": "inactive"}
{"smiles": "CC(C)(c1ccccc1)c1ccc(O)cc1", "outcome": "inactive"}
{"smiles": "ClC(Cl)=C(c1ccc(Cl)cc1)c1ccc(Cl)cc1", "outcome": "inactive"}
{"smiles": "Cc1ccccc1O", "outcome": "inactive"}
{"smiles": "CC(c1ccc(O)cc1)(c1ccc(O)cc1)c1ccc(O)cc1", "outcome": "inactive"}
{"smiles": "CCC(C)c1cc([N+](=O)[O-])cc([N+](=O)[O-])c1O", "note": "(configuration not stated)", "outcome": "inactive"}
{"smiles": "Cc1cccc([N+](=O)[O-])c1", "outcome": "inactive"}
{"smiles": "C1CC2OC2CC1C1CO1", "note": "(configuration not stated)", "outcome": "inactive"}
{"smiles": "c1ccc(-c2ccccc2)cc1", "outcome": "inactive"}
{"smiles": "C=CC(=O)NCNC(=O)C=C", "outcome": "inactive"}
{"smiles": "Clc1ccc(Cl)cc1", "outcome": "inactive"}
{"smiles": "CCCCCCCCCC[N+](C)(C)CCCCCCCCCC", "outcome": "inactive"}
{"smiles": "CCCCCCCCOC(=O)c1ccccc1C(=O)OCCCCCCCC", "outcome": "inactive"}
{"smiles": "CN(C)c1nc(=O)n(C2CCCCC2)c(=O)n1C", "outcome": "inactive"}
{"smiles": "O=C(O)C(F)(F)C(F)(F)C(F)(F)C(F)(F)C(F)(F)C(F)(F)C(F)(F)C(F)(F)C(F)(F)F", "outcome": "inactive"}
{"smiles": "CC(C)C(=O)OCC(C)(C)C(OC(=O)C(C)C)C(C)C", "note": "(configuration not stated)", "outcome": "inactive"}
{"smiles": "CO/C=C(/C(=O)OC)c1ccccc1COc1cccc(C(F)(F)F)n1", "outcome": "inactive"}
{"smiles": "OCC(O)CO", "outcome": "inactive"}
{"smiles": "Nn1cnnc1", "outcome": "inactive"}
{"smiles": "O=NN(c1ccccc1)c1ccccc1", "outcome": "inactive"}
{"smiles": "Cc1ccccc1[N+](=O)[O-]", "outcome": "inactive"}
{"smiles": "ClC1=C(Cl)[C@]2(Cl)[C@@H]3[C@@H](Cl)[C@H]4O[C@H]4[C@@H]3C1(Cl)C2(Cl)Cl", "outcome": "inactive"}
{"smiles": "O=C(O)C(F)(F)C(F)(F)C(F)(F)C(F)(F)C(F)(F)F", "outcome": "inactive"}
{"smiles": "O=S(=O)(O)C(F)(F)C(F)(F)C(F)(F)C(F)(F)C(F)(F)C(F)(F)F", "outcome": "inactive"}
{"smiles": "COS(=O)(=O)OC", "outcome": "inactive"}
{"smiles": "O=C(NC(=O)c1cc(F)c(F)cc1Cl)Nc1cc(F)ccc1N1CCC(C(=O)O)CC1", "outcome": "inactive"}
{"smiles": "CCCCCCCCCc1ccc(O)cc1", "outcome": "inactive"}
{"smiles": "CN(C)CCO", "outcome": "inactive"}
{"smiles": "CCC(C)(c1ccc(O)cc1)c1ccc(O)cc1", "outcome": "inactive"}
